Rac1 wt modul – wildtype Rac1 GTP binding modulators, primary screen, biochemical, GST-Rac1 beads, flow cytometry, multiplex; Ras-related C3 botulinum toxin substrate 1 (Homo sapiens), P63000; fluorescent GTP binding; actives lie on both sides; 0 = cold GTP competed, 100 = untreated; GTP binding activity (% of control), % at 10 µM; 190,000 compounds, 0.27% hits;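 active = GTP binding activity at least 20 points away from the 100% control level, either lower or higher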
HRas wt GTP bind – modulators of GTP binding to HRas wildtype, primary screen, biochemical, bead-based flow cytometry, multiplex; 190,000 compounds, 0.14% hits; GST-Ras wt beads, Bodipy-FL-GTP binding; actives lie on both sides; GTP binding activity, % at 10 µM;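 active = GTP binding activity at least 20% away from the 100% baseline, either lowered as inhibitor or raised as activator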;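 note: 0% = unlabeled GTP competition control and 100% = no-compound control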
Target sequence (P01112 whole entry, looked up): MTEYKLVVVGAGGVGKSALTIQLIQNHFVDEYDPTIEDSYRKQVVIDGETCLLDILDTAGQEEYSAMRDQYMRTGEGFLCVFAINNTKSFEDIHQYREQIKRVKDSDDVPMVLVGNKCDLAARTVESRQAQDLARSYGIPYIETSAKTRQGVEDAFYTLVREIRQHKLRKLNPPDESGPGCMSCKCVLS
Rab7 wt modul – modulators of GTP binding to Rab7, primary screen, biochemical, wildtype, multiplex bead flow cytometry. GST-Rab7 beads, fluorescent GTP binding; actives lie on both sides; untreated = 100%, excess cold GTP = 0%. GTP binding activity (percent of control), % at 10 µM. 190,000 compounds, 0.055% hits. AID 758, 2007;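 active = fluorescent GTP binding to Rab7 beads changed by at least 20 points from the 100% baseline, either direction, mostly lower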;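 note: median green fluorescence of bound Bodipy-FL-GTP per Rab7 bead population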
Rab2 wt GTP – modulators of GTP binding to Rab2A wildtype, primary screen, biochemical, dog, bead-based flow cytometry, multiplex. GTP binding activity, % at 10 µM. GST-Rab2 wt beads, Bodipy-GTP binding. 190,000 compounds, 0.19% hits. AID 760, 2007. Ras-related protein Rab-2A (Canis lupus familiaris), P61105;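 active = GTP binding activity at least 20 points away from 100%, either lowered or raised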;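 note: 0% = beads with excess unlabeled GTP and 100% = no-compound control corrected for plate trend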
Rac1 mut GTP – GTP binding modulators of activated mutant Rac1, primary screen, biochemical, bead-based flow cytometry, multiplex, fluorescent GTP | 190,000 compounds, 0.11% hits | percent activity (GTP binding), % at 10 µM | GST-Rac1 activated beads; actives lie on both sides; 100% means binding = to untreated wells | Ras-related C3 botulinum toxin substrate 1 (Homo sapiens), P63000;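 active = GTP binding at least 20 percentage points away from the 100% baseline, in either direction, so actives lie on both sides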
Cdc42 wt – modulators of GTP binding to wildtype Cdc42, primary screen, biochemical, multiplex bead flow cytometry, Bodipy-GTP; Cell division control protein 42 homolog (Homo sapiens), P60953; GST-Cdc42 beads; actives lie on both sides; percent activity (GTP binding), % at 10 µM; 190,000 compounds, 0.2% hits; AID 761, 2007;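 active = percent activity GTP binding at least 20 points away from the 100% baseline, either down as inhibitor or up as activator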;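 note: median bead fluorescence of bound Bodipy-FL-GTP at 100 nM; 0% = excess unlabeled GTP control and 100% = no compound control; below 100% means less GTP binding so inhibitor and above means activator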
Target sequence (P60953 whole entry, looked up): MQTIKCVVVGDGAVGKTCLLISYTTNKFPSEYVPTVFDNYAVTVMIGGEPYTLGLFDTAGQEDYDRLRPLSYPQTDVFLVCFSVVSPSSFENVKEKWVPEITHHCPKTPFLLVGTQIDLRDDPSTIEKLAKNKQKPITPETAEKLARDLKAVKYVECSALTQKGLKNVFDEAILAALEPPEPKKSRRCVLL
Numbers without * were called inactive; [ ] = another dose, or the depositor's remark. An excerpt weighted towards active compounds, which were near 0.38% of everything screened.

SMILES | Rac1 wt modul | HRas wt GTP bind | Rab7 wt modul | Rab2 wt GTP | Rac1 mut GTP | Cdc42 wt
COc1ccc(-c2cc(=O)c(C(=O)c3ccc(C)cc3)n[nH]2)cc1 | 121*[activator] | 100 | 110 | 99 | 105 | 95
O=C(CN1C(=O)C2C3c4ccccc4C(c4ccccc43)C2C1=O)Nc1cccc(C(=O)O)c1 (centres undefined) | 130*[activator] | 124*[activator] | 145*[activator] | 127*[activator] | 155*[activator] | 125*[activator]
c1ccc(CN2CCN(CCOCCOc3cccc4ccccc34)CC2)cc1 | 88 | 83 | 87 | 78* | 80 | 80
Cc1nnc2ccc(-c3cccc(NC(=O)c4ccc(Cl)nc4)c3)nn12 | 86 | 91 | 95 | 91 | 91 | 91
COc1cccc(/C=N/Nc2ccc(C(=O)O)cc2)c1O | 97 | 95 | 96 | 94 | 97 | 96
Cc1cc(NC(=O)CCCn2ccc([N+](=O)[O-])n2)n(Cc2ccc(F)cc2)n1 | 97 | 96 | 93 | 95 | 93 | 97
O=C(NC1CCCC1)C1C2C=CC(C2)C1C(=O)N1CCOCC1 (centres undefined) | 98 | 98 | 103 | 99 | 98 | 101
COc1ccc(-c2nnc3ccc(SCC(=O)Nc4cc(C)on4)nn23)cc1OC | 93 | 95 | 107 | 97 | 92 | 93
Cc1ccc(N=Nc2c(N)[nH]n3c(=O)cc(C)nc23)cc1 | 75* | 87 | 92 | 81 | 88 | 88
Cc1cc2nc(/C(C#N)=C/c3ccncc3)[nH]c2cc1C | 86 | 92 | 96 | 94 | 89 | 87
Nc1nc2c(c(=O)[nH]1)C(c1cccc3ccccc13)C1=C(N2)c2ccccc2C1=O (centres undefined) | 74* | 83 | 91 | 79* | 87 | 79*
COc1cc(/C=N/NC(=O)CN(Cc2ccccc2)S(=O)(=O)c2ccc3c(c2)OCCO3)ccc1O | 78* | 81 | 90 | 78* | 88 | 89
Cc1cc(N=NC(=O)c2ccccc2O)c2ccccc2c1O | 74* | 83 | 91 | 78* | 82 | 76*
N#CCCN(/N=C/c1cccnc1)C1=NS(=O)(=O)c2ccccc21 | 85 | 87 | 96 | 87 | 95 | 89
O=c1c2ccccc2nc2c3ccccc3c(NCc3ccccn3)nn12 | 65* | 76* | 87 | 74* | 82 | 75*
O=C1NC2(CCCCC2)C(=O)N1Cc1cccc(C(F)(F)F)c1 | 102 | 101 | 106 | 102 | 97 | 103
O=C(O)c1ccccc1COc1ccccc1Cl | 119 | 108 | 109 | 108 | 110 | 109
Cc1ccc(NCC(=O)c2ccccc2)cc1Cl | 91 | 78* | 82 | 88 | 92 | 93
Cc1cc(C)c(C#N)c(SCc2ccccc2)n1 | 104 | 99 | 96 | 101 | 98 | 100
CSc1nc(Cc2ccccc2)cc(=O)[nH]1 | 127*[activator] | 116 | 111 | 120*[activator] | 122*[activator] | 120*[activator]
CC1=CC(=O)C=C(C)C1=NOS(=O)(=O)c1ccccc1 | 89 | 92 | 90 | 88 | 78* | 91
O=c1c2ccc([N+](=O)[O-])cc2ncn1CCOc1ccccc1 | 76* | 81 | 95 | 79* | 87 | 84
COc1ccc(-c2cnc[nH]2)cc1 | 99 | 97 | 100 | 96 | 95 | 97
COc1ccc(NC(=O)CSc2ccc3nnc(-c4cccnc4)n3n2)c(OC)c1 | 79* | 84 | 93 | 83 | 89 | 80
CC(=O)Nc1ccc(/C=N/NC(=O)CCN2CCN(c3ccccc3)CC2)cc1 | 74* | 79* | 88 | 75* | 87 | 76*

Screening results as filed in PubChem BioAssay.
